The campaign covered roughly 58,000 […]. About 3,400 (5.9%) were called active. Rule as the data show it: active = GI50 up to about 1.1 µM and inactive = higher. Not all results are given here. Results with a measured potency or affinity are listed apart.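 Values below derive from 48-hour exposures of cells grown in 96-well plates, with endpoints linearly interpolated between the two concentrations bracketing the appropriate inhibition level. The concentration for 50% growth inhibition is given as GI50.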

The subject of this assay is A549. Kind of assay: NCI tumour cell line growth inhibition, 48 h.
As for “[Bis(aminomethyl)ethylmethylsilane]tetrachloroplatinum(IV), CHEMBL2146192”, the GI50 was determined as 2.57 µM. Consider “[Bis(aminomethyl)tetramethylenesilane]dichloropaltinum(II), CHEMBL2146205”, for which the GI50 is 27 µM. As to “mu-(1,7-nanodiamine-N,N')bis-(cis-aminedichloroplatimum (II)), CHEMBL2146215”, the GI50 turned out to be 38.7 µM. As to “[Bis(aminomethyl)dimethylsilane]tetrachloroplatinum(IV), CHEMBL2146190”, the GI50 was 4.91 µM. “[Bis(aminomethyl)diethylsilane]tetrachloroplatinum(IV), CHEMBL2146203” had a GI50 of 6.84 µM. Take CISPLATIN, CHEMBL11359: the GI50 was determined as 3.08 µM. As to “[Bis(aminomethyl)dimethylsilane]dichloroplatinum (II), CHEMBL2146201”, the GI50 is 17.4 µM.

For “cis-Bis[[(trimethylsilyl)methyl]amino]tetrachloroplatinum(IV), CHEMBL2146191”, the GI50 was 15.6 µM. The figure for “[Bis(aminomethyl)tetramethylenesilane]tetrachloropaltinum(IV), CHEMBL2146189” is 8.34 µM; for “[Bis(aminomethyl)pentamethylenesilane]dichloropaltinum(II), CHEMBL2146202” it is 2.08 µM; for “[Bis(aminomethyl)pentamethylenesilane]tetrachloropaltinum(IV), CHEMBL2146204” it is 2.02 µM.

(Values after ChEMBL document CHEMBL1201862, “PubChem BioAssay data set” (2004).)
